D1 ag: Allosteric Agonists of the Human D1 Dopamine Receptor: qHTS | D(1A) dopamine receptor (Homo sapiens), P21728 | HEK293 T-REx D1 cells, calcium flux, agonist mode | activation, % at 2 µM | 360,000 compounds, 1% hits | AID 504660, 2011
Target sequence (P21728 whole entry, looked up): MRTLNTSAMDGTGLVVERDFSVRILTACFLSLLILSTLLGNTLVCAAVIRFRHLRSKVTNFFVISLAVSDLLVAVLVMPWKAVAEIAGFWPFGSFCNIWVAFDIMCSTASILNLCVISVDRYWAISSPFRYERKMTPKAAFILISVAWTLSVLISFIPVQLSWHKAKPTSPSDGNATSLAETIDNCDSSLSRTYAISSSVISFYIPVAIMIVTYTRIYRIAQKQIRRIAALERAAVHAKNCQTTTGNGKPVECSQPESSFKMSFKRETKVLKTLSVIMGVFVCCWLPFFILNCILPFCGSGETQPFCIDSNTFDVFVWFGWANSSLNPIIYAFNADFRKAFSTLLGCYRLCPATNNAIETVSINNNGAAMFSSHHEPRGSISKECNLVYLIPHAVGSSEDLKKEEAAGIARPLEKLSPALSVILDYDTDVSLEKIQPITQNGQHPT
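Agonism was scored from calcium flux recorded over 180 s (1 read/s) after pintool compound addition, following a 10-cycle baseline. Cells were inducible force-coupled HEK293 TREx D1, plated overnight at 30 C and loaded with no-wash calcium dye.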
D1 PAM: Potentiators of Human D1 Dopamine Receptor: qHTS; AID 504651, 2011; 360,000 compounds, 0.036% hits; potentiation, % at 10 µM; HEK293 TREx D1 cells, calcium flux, dopamine EC20 potentiation; in the data active = potentiation above about 30%
TRHR enhancer: qHTS for Small Molecule Agonists and Allosteric Enhancers of Human TRH Receptor: Primary Screen for Enhancers; Thyrotropin-releasing hormone receptor (Homo sapiens), P34981; enhancement, % at 2 µM; TRHR cells, fluo-8 calcium fluorescence, EC20 TRH enhancement; AID 493056, 2011; 360,000 compounds, 0.66% hits; in the data active = enhancement above about 30%
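TRHR-expressing cells loaded with fluo-8 calcium dye were read kinetically (ex 480/em 530) during compound addition, then stimulated with an EC20 of TRH (10 nM final). Enhancement of the Gq-mediated intracellular calcium response was scored.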
D1 antagonist: Antagonist of Human D 1 Dopamine Receptor: qHTS; D(1A) dopamine receptor (Homo sapiens), P21728; HEK293 TREx D1 cells, calcium flux, dopamine EC80; hits give low values; activity change, negative = inhibition, % at 10 µM; 360,000 compounds, 3.2% hits; in the data active = activity change below about -30%
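Tetracycline-induced HEK293 Trex D1 cells, force-coupled to calcium, dye-loaded; compounds added and read 180 s, then EC80 dopamine added and calcium flux tracked kinetically another 180 s.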
Glioma ERSR ind: qHTS for Inducers of the Endoplasmic Reticulum Stress Response (ERSR) in Human Glioma: qHTS; U87-MG GRP78 promoter luciferase reporter, 16 h; Potency, µM, usual class: activators; 420,000 compounds, 0.02% hits; active = well fitted activation curve with a large enough effect; inconclusive = small, poorly fitted or top-dose-only effect; inactive = no such curve, though single readings can be large or run the other way; also: series mostly up to about 76 µM; nearly all actives have a fitted effect of over 35% in size
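Stably transfected U87-MG glioma cells carrying a GRP78-based luciferase sensor; 16 h compound incubation. Luminescence end-point read 10 min after Bright-Glo addition at room temperature.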
TRHR agonist: qHTS for Small Molecule Agonists and Allosteric Enhancers of Human TRH Receptor: Primary Screen for Agonists | Thyrotropin-releasing hormone receptor (Homo sapiens), P34981 | TRHR cells, calcium flux fluo-8, FDSS agonist mode | activation, % at 2 µM | 360,000 compounds, 0.18% hits
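In this calcium-flux screen, cells bearing human TRHR are dye-loaded with fluo-8, baselined for 10 cycles, then exposed to library compounds; positive kinetic calcium responses during the agonist phase mark hits, with TRH as control.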
Hits are given with their value; - = inactive; ? = inconclusive; . = no result given; ! = a repeat was not active. This is a sample that favours compounds with a hit; in the whole collection about 4% have one here. Rule as the data show it, unless noted: active = activation above about 30%; inactive = the rest.

SMILES	D1 ag	D1 PAM	TRHR enhancer	D1 antagonist	Glioma ERSR ind	TRHR agonist
COc1ccccc1-c1nc(-c2ccc(Br)o2)no1	-	-	-	-34.8!	-	-
CC(C)(C)c1ccc(S(=O)(=O)NNC(=O)C2CCN(Cc3cccc(F)c3)CC2)cc1	-	-	-	-	-	-
CCOC(=O)CSc1nnc(-c2ccccc2)c(=O)[nH]1	-	-	-	-	-	-
O=C(Cc1c(F)cccc1Cl)N1CCOCC1	-	-	-	-36	-	-
S=C(NCc1ccco1)N1CCOCC1	-	-	-	-	-	-
COc1cccc(/C=N/NC(=O)c2ccc(N(C)S(=O)(=O)c3ccccc3)cc2)c1OC	-	-	-	-36	-	-
CCOC(CNC(=O)c1ccc(N2CCc3ccccc32)c([N+](=O)[O-])c1)OCC	-	-	-	-37.0	-	-
COc1ccc(CNC(=O)CCCn2nc(C)c3sc4ccccc4c3c2=O)cc1OC	-	-	-	-	-	-
CC1CCCCC1NC(=O)C1CCC(CNS(=O)(=O)c2cccc3cccnc23)CC1 (configuration not stated)	-	-	-	-37	-	-
COc1cccc(NC(=O)COc2ccc(Br)c(C)c2)c1	-	-	-	-36.5	-	-
O=C(COc1ccccc1)NC(=S)Nc1cccc2cc(O)ccc12	35	-	-	-	-	-
COC(=O)Cc1c(C)nc2nc(-c3ccccc3)[nH]n2c1=O	-	-	-	-	-	-
Cc1ccc(Cn2c(Sc3nccc(C)n3)nc3c2c(=O)[nH]c(=O)n3C)cc1	-	-	-	-	-	-
Cc1ccc(C(=O)Nc2ccc(Cc3ccncc3)cc2)cc1[N+](=O)[O-]	-	-	-	-35.1	-	-
COc1ccc(Br)c(C(=O)NC(C)(C)CO)c1	-	-	-	-	-	-
O=C(Nc1ccccc1)NC1CCCCNC1=O (configuration not stated)	-	-	-	-	-	-
O=C(COc1ccc(Cl)cc1)N1CCN(C(=O)c2cccc(F)c2)CC1	-	-	-	-	-	-
Cc1cc2oc(C(=O)Nc3c(C(=O)Nc4ccccc4)oc4ccccc34)cc(=O)c2cc1C	-	-	-	-43	-	-
CNCc1c(OCc2ccc(F)cc2)ccc2ccccc12	-	-	-	-33	-	-
CCCCCSc1nc2c(c(=O)[nH]c(=O)n2C)n1CC	.	.	.	.	-	.
O=C(COC(=O)c1ccc2c(c1)OCO2)Nc1nc(-c2ccccc2)cs1	-	-	-	-	-	-
CC1CCN(S(=O)(=O)c2ccc3c(c2)oc(=O)n3CC(=O)NCc2ccc(F)cc2)CC1	87	-	-	-57	-	-
Cc1ccc(S(=O)(=O)CCC(=O)c2ccc(O)cc2O)cc1	-	-	-	-	-	-
COc1ccc(NC(=O)CNC(=O)Cn2cnc3sc(C)c(C)c3c2=O)cc1OC	-	-	-	-	-	-
COC(=O)c1cc(Nc2nc3ccccc3nc2NS(=O)(=O)c2ccc(C)cc2)ccc1Cl	-	-	-	-30.7	-	-
SMILES	D1 ag	D1 PAM	TRHR enhancer	D1 antagonist	Glioma ERSR ind	TRHR agonist
N/C(=N\OC(=O)COc1ccc([N+](=O)[O-])cc1)c1cccnc1	-	37.6	-	-	-	-
Cc1onc(C(=O)Nc2cccnc2Cl)c1[N+](=O)[O-]	-	-	-	-	-	-
CCOC(=O)C1=NN(C(=O)c2ccc(C)cc2)C(O)(c2ccc(Cl)cc2)C1 (configuration not stated)	158	-	-	-	-	49
CCc1ccc(C(C)NC(=O)COC(=O)c2ccc(-n3cnnn3)cc2)cc1 (configuration not stated)	.	.	.	.	-	.
COc1ccc(N2CCN(C(=O)CCCCCn3c(=S)[nH]c4ccc(N5CCOCC5)cc4c3=O)CC2)cc1	.	.	.	.	-	.
CCOc1ccc(-c2c(C(=O)N/N=C/c3ccc(O)cc3)nnn2-c2nonc2N)cc1	-	-	-	-	-	-
O=C(NC1CCCC1)C1CCN(S(=O)(=O)c2cccc3cccnc23)CC1	-	-	-	-	-	-
COc1ccccc1C(=O)Oc1ccc(C(C)(C)C)cc1	-	-	-	-	-	-
COc1ccc(CNCC(O)COc2ccc(C(C)(C)c3ccccc3)cc2)cc1 (configuration not stated)	33	-	-	-	-	-
CCCCNc1ccc2c3c(cccc13)C(=O)N(CCCC)C2=O	700.2	-	-	-70.6	-	285.8
O=C(O)COc1ccccc1/C=N/NC(=O)Cc1ccccc1	-	-	-	-	-	-
Cc1ccc2c(c1)[C@@H]1CN(C)CC[C@@H]1N2S(=O)(=O)c1ccc(F)cc1	-	-	-	-	-	-
CCN(Cc1ccccc1)S(=O)(=O)c1ccc(F)c(C(=O)Nc2cc(C(F)(F)F)ccc2Cl)c1	-	-	-	-30.0	-	-
O=c1[nH]nc(N=Nc2c(O)[nH]c3ccc(F)cc23)c(=O)[nH]1	.	.	.	.	-	.
Cc1nc(-c2ccc(S(=O)(=O)N3CCN(c4ccccc4F)CC3)cc2)co1	-	-	-	-34	-	-
Cc1ccc(Oc2nnc(-c3cccs3)c3ccccc23)cc1C	-	-	-	-31.6	-	-
CN1Cc2ccccc2CC1CNCc1c(C(=O)N2CCCC2)nc2ccccn12 (configuration not stated)	-	-	-	-	-	-
CC1=C(c2ccc(C)c(C)c2)S(=O)(=O)N=C1N1CCC(C(=O)NC(C)c2ccccc2)CC1 (configuration not stated)	-	-	-	-75.4	.	-
Cc1ccc(NC(=O)c2cnn3c2NC(=C2CC2)C=C3C(F)F)cc1C	.	.	.	.	-	.
COC(/C(=N/O)c1ccc(Cl)cc1)c1ccccc1 (configuration not stated)	-	-	-	-38	-	-
COc1ccccc1NC(=O)c1cc2c(=O)n(Cc3cccs3)ccc2nc1C	-	-	-	-40	-	-
Oc1cccc(/C=N/N2CCN(c3ccccn3)CC2)c1	-	-	-	-	-	-
CN(C(=O)c1ccno1)c1nnc(-c2ccccn2)s1	-	-	-	-34.6	-	-
C/C(=N\Nc1nc(N2CCOCC2)nc(N2CCOCC2)n1)c1cccc([N+](=O)[O-])c1	-	-	-	-	-	-

Screening results (PubChem BioAssay)
